Results published in PubChem BioAssay AID1159580 (chemical genetic matrix, 2015).
Out of some 5,500 compounds screened, about 2,000 (36%) were called active. About 18% were inconclusive and are not listed. Rule as the data show it: active = normalized growth mostly below about 0.91 (no sharp cut-off); inconclusive = no clear call, values can overlap the other calls; inactive = mostly above about 0.92. Some of the results follow.

Assay: chemical genetic growth profiling, strain panel (AID 1159580);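 also: tested at 20 µM; growth read once vehicle control cultures reached saturation at 30 °C; 1 = growth at the plate median or of vehicle wells; lower values mean less growth of the strain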
Settings: S. cerevisiae deletion strains, growth OD
[1] = locus YDL101C, strain DUN1, stronger effect = lower value
[2] = locus YHR030C, strain SLT2, stronger effect = lower value

Measured: normalized growth

Cc1c(-n2cccc2)cc2c(c1[N+](=O)[O-])C(C)(C)CC2(C)C
inactive: locus YAL013W, strain DEP1, stronger effect = lower value 1.01 | locus YBR229C, strain ROT2, stronger effect = lower value 1.01 | locus YCL061C, strain MRC1, stronger effect = lower value 1.01 | [1] 1.02 | locus YDR150W, strain NUM1, stronger effect = lower value 1.02 | locus YEL061C, strain CIN8, stronger effect = lower value 1 | locus YGR078C, strain PAC10, stronger effect = lower value 1.02 | [2] 1.05 | locus YHR087W, strain rtc3, stronger effect = lower value 1.01 | locus YJL187C, strain SWE1, stronger effect = lower value 1.02 | locus YJR043C, strain POL32, stronger effect = lower value 1.01 | locus YJR075W, strain HOC1, stronger effect = lower value 1.05 | locus YLR039C, strain RIC1, stronger effect = lower value 1.06 | locus YLR058C, strain SHM2 (second series), stronger effect = lower value 0.994 | locus YLR085C, strain ARP6, stronger effect = lower value 1.01 | locus YLR262C, strain YPT6, stronger effect = lower value 1.07 | locus YML094W, strain GIM5, stronger effect = lower value 1.02 | locus YMR219W, strain ESC1, stronger effect = lower value 1.02 | locus YMR263W, strain SAP30, stronger effect = lower value 1 | locus YNL153C, strain GIM3, stronger effect = lower value 0.998 | locus YNL298W, strain CLA4 (second series), stronger effect = lower value 1.04 | locus YNL322C, strain KRE1, stronger effect = lower value 1.02 | locus YNR030W, strain Alg12, stronger effect = lower value 1.01 | locus YOL006C, strain TOP1, stronger effect = lower value 1.03 | locus YPL055C, strain LGE1, stronger effect = lower value 1 | locus YPL241C, strain CIN2, stronger effect = lower value 1 | locus YPR135W, strain CTF4, stronger effect = lower value 1.04

N#C/C(=N/Nc1ccc(Cl)cc1)C(N)=S
active: locus YAR019C, strain CDC15, stronger effect = lower value 0.44 | locus YBL105C, strain PKC1, stronger effect = lower value 0.434 | locus YBR135W, strain CKS1, stronger effect = lower value 0.529 | locus YBR136W, strain MEC1, stronger effect = lower value 0.513 | locus YBR160W, strain CDC28, stronger effect = lower value 0.515 | locus YDL017W, strain CDC7, stronger effect = lower value 0.616 | locus YDL028C, strain MPS1, stronger effect = lower value 0.647 | [1] 0.345 | locus YDL108W, strain KIN28, stronger effect = lower value 0.617 | locus YDL132W, strain cdc53, stronger effect = lower value 0.43 | locus YDL214C, strain PRR2, stronger effect = lower value 0.176 | locus YDR052C, strain DBF4, stronger effect = lower value 0.825 | locus YDR054C, strain cdc34, stronger effect = lower value 0.325 | locus YDR226W, strain ADK1, stronger effect = lower value 0.57 | locus YDR477W, strain SNF1, stronger effect = lower value 0.155 | locus YER123W, strain YCK3, stronger effect = lower value 0.197 | locus YER133W, strain GLC7, stronger effect = lower value 0.194 | locus YFL009W, strain cdc4, stronger effect = lower value 0.468 | locus YFL029C, strain CAK1, stronger effect = lower value 0.467 | locus YFR003C, strain YPI1, stronger effect = lower value 0.644 | locus YFR019W, strain FAB1, stronger effect = lower value 0.182 | locus YFR028C, strain CDC14, stronger effect = lower value 0.577 | locus YGR040W, strain KSS1, stronger effect = lower value 0.179 | locus YGR052W, strain FMP48, stronger effect = lower value 0.204 | locus YGR092W, strain DBF2, stronger effect = lower value 0.15 | [2] 0.208 | locus YHR079C, strain IRE1, stronger effect = lower value 0.145 | locus YHR082C, strain KSP1, stronger effect = lower value 0.206 | locus YHR205W, strain SCH9, stronger effect = lower value 0.226 | locus YIL147C, strain SLN1, stronger effect = lower value 0.627 | locus YJL095W, strain BCK1, stronger effect = lower value 0.186 | locus YJL128C, strain PBS2, stronger effect = lower value 0.628 | locus YJL157C, strain FAR1, stronger effect = lower value 0.172 | locus YJR016C, strain ILV3, stronger effect = lower value 0.574 | locus YJR066W, strain TOR1 (second series), stronger effect = lower value 0.234 | locus YJR066W, strain TOR1, stronger effect = lower value 0.244 | locus YKL048C, strain ELM1, stronger effect = lower value 0.327 | locus YKL067W, strain YNK1, stronger effect = lower value 0.167 | locus YKL101W, strain HSL1, stronger effect = lower value 0.212 | locus YKL193C, strain SDS22, stronger effect = lower value 0.42 | locus YKL203C, strain TOR2, stronger effect = lower value 0.217 | locus YLR113W, strain HOG1, stronger effect = lower value 0.275 | locus YLR133W, strain CKI1, stronger effect = lower value 0.205 | locus YLR403W, strain SFP1, stronger effect = lower value 0.175 | locus YML070W, strain DAK1, stronger effect = lower value 0.183 | locus YMR001C, strain CDC5, stronger effect = lower value 0.475 | locus YMR205C, strain PFK2 (second series), stronger effect = lower value 0.236 | locus YMR277W, strain FCP1, stronger effect = lower value 0.352 | locus YNL006W, strain LST8, stronger effect = lower value 0.452 | locus YNL020C, strain ARK1, stronger effect = lower value 0.182 | locus YNL161W, strain CBK1, stronger effect = lower value 0.427 | locus YNL183C, strain NPR1, stronger effect = lower value 0.185 | locus YNL207W, strain RIO2, stronger effect = lower value 0.515 | locus YNL222W, strain SSU72, stronger effect = lower value 0.428 | locus YNL307C, strain MCK1 (second series), stronger effect = lower value 0.177 | locus YOL078W, strain AVO1, stronger effect = lower value 0.483 | locus YOL136C, strain PFK27, stronger effect = lower value 0.199 | locus YOR061W, strain CKA2, stronger effect = lower value 0.23 | locus YOR119C, strain RIO1, stronger effect = lower value 0.225 | locus YOR231W, strain MKK1, stronger effect = lower value 0.171 | locus YOR329C, strain SCD5, stronger effect = lower value 0.515 | locus YPL031C, strain PHO85, stronger effect = lower value 0.207 | locus YPL153C, strain RAD53, stronger effect = lower value 0.193 | locus YPL204W, strain HRR25, stronger effect = lower value 0.203 | locus YPL209C, strain IPL1, stronger effect = lower value 0.601 | locus YPL256C, strain CLN2, stronger effect = lower value 0.231 | locus YPR025C, strain CCL1, stronger effect = lower value 0.611 | locus YPR106W, strain ISR1, stronger effect = lower value 0.475 | locus YPR111W, strain DBF20, stronger effect = lower value 0.583 | strain NNK1, stronger effect = lower value 0.471 | strain TSCII, stronger effect = lower value 0.495
